Screening data deposited in PubChem BioAssay by several laboratories.
The list is not random: actives were taken first. Their share in the collection is about 3%.
LMP1 NFkB inh: Epstein-Barr LMP1 NF-kappaB reporter inhibition | LMP1-induced NF-kappaB luciferase reporter cells, luminescence | inhibition, % at 12.5 µM | 350,000 compounds, 0.69% hits; in the data active = inhibition above about 41%; inconclusive = no clear call, values can overlap the other calls;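 also: 0% = neutral control wells and 100% = reference inhibitor control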
TRPM1 prom inh: MITF TRPM1 promoter inhibition in SK-MEL-5 cells. SK-MEL-5 TRPM1 promoter luciferase, 24 h. inhibition, % at 12.5 µM. 330,000 compounds, 0.83% hits;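 active = mean inhibition across replicates of 60% or more, whatever share of single replicates reaches that level; inconclusive = some that reach 60%, reason not given; inactive = mean inhibition across replicates below 60%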
MITF act: MITF TRPM1 promoter activation in melanoma cells; SK-MEL-5 TRPM1-promoter luciferase, 24 h; % of positive control, neutral wells = 0; activation, % at 12.5 µM; 300,000 compounds, 0.75% hits; AID 588334;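 active = mean activation of at least 80% with every replicate also reaching 80%; inconclusive = mean reaches 80% but some replicate falls short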;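 also: 0% = neutral control wells and 100% = parthenolide positive control wells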
TWEAK-Fn14 inh: blocks TWEAK-Fn14 interaction in a reporter cell assay; TWEAK-stimulated Fn14 reporter cells, luciferase luminescence, 8 h; inhibition, % at 10 µM; 360,000 compounds, 2% hits; in the data active = inhibition above about 50%
LGR2 inh: blocks bursicon-induced cAMP signaling via Drosophila LGR2; HEK293 LGR2, CRE-luciferase, bursicon-stimulated, 4 h; inhibition, % at 9.99 µM; 380,000 compounds, 0.35% hits;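 active = drop in luminescence signal, shown as inhibition above about 50% in the replicate tests, limit read from the data, passing the limit was not always enough; inconclusive = probably only some replicates passing the limit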;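 also: agonist challenge used bursicon conditioned medium at about half maximal strength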
TROY signal inh: TROY signaling inhibition. inhibition, % at 10 µM. AID 1347056. Q293 LMP1-TROYcd NF-kB luciferase reporter, 4 h. 360,000 compounds, 0.98% hits;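 active = compounds whose plate-normalised and pattern-corrected inhibition of the luciferase reporter signal at the single screening dose is 50% or more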
* = called active by the depositor; ? = inconclusive; · = no result shown.

SMILES	LMP1 NFkB inh	TRPM1 prom inh	MITF act	TWEAK-Fn14 inh	LGR2 inh	TROY signal inh
CC(=O)N[C@@H]1CC[C@H](CCNC(=O)C2CC2)O[C@@H]1CO	·	·	·	·	7	·
Cc1ccc(-c2cnn3c(N4CCOCC4)cc(C)nc23)cc1	-30	-45	43	85*	10	73*
O=C(OCc1nnc(-c2ccc(Cl)cc2)o1)C12CC3CC(CC(O)(C3)C1)C2	-11	-36	33	48	-22	67*
CCCC(=O)Nc1ccc2c(c1)C(=O)N(C)C[C@@H](OC)[C@@H](C)CN(CCc1ccccc1)[C@H](C)CO2	·	·	·	·	-5	·
C/C(=N\NC(=O)c1n[nH]c2c1CCC2)c1cccs1	74*	65*	·	96*	·	63*
CCC1(C)Cc2[nH]c(=O)c(C#N)cc2CO1 (stereo not given)	-12	3	-4	86*	-21	8
COc1ccc2cc(CCC(C)=O)ccc2c1	-28	-110	108*	-20	-66	-60
O=C(O)CCn1cc(/C=C/C(=O)c2ccc(Cl)cc2)c(-c2ccc(Br)cc2)n1	2	1	0	60*	26	18
CCN(C(=O)c1cc(OC)c(OC)c(OC)c1)C1CCCCC1	48*	·	·	-14	-18	-23
Cn1c(CSCc2ccc(Cl)cc2)nnc1SCC(=O)Nc1nccs1	4	13	-13	19	1	29
Cc1cc(/C=C2\Sc3ccccc3N2C)cc(C)[n+]1CC1CCCO1 (stereo not given)	19	74*	-72	17	6	5
O=C(Nc1ccc2c(c1)OCCO2)C(C1CC1)N1CCN(C/C=C/c2ccccc2)CC1 (stereo not given)	·	·	·	-5	-6	9
COc1cccc(C(=O)Nc2ccc3c(c2)OC[C@@H](C)N(C(=O)C2CCCC2)C[C@H](C)[C@@H](OC)CN(C)C3=O)c1	·	·	·	·	1	·
Cc1ccc2nc(-c3ccc(NC(=O)COC(=O)c4cncc(Br)c4)cc3)sc2c1	18	10	-5	47	-5	26
C[C@H](CO)N1C[C@H](C)[C@@H](CN(C)CC2CC2)Oc2cc(-c3cncnc3)ccc2S1(=O)=O	·	·	·	·	3	·
C=C1[C@@H](O)[C@H](Cc2ccccc2)N(Cc2ccccc2Br)S1(=O)=O	-12	5	-5	67*	47	24
Cn1c(-c2ccccc2)n[nH]c1=S	-3	-15	14	85*	10	-10
COc1ccc(NC(=O)N(C)C[C@H]2OCCCC[C@@H](C)Oc3ccc(NC(=O)Nc4ccc(F)cc4)cc3C(=O)N([C@H](C)CO)C[C@@H]2C)cc1	·	·	·	·	23	·
Cc1cc(C)c(C)c(OCCn2ccnc2)c1	0	9	-8	111*	-12	20
COc1cc2c(cc1OC)C(c1ccc(-c3ccc(Cl)c(Cl)c3)o1)=NCC2	13	38	·	75*	·	47
COc1ccccc1C(=O)Nc1ccccc1SC(=O)c1ccccc1OC	-21	-8	9	47	-108	50*
O=C(c1cccs1)N1CC=C(c2ccccc2)CC1	73*	-27	34	-6	-18	-32
COc1ccc(CCNc2cc(N3CCN(C(=O)c4ccccc4F)CC3)ccc2[N+](=O)[O-])cc1OC	21	83*	-83	93*	·	35
COc1cccc(C(=O)NCC(=O)OCC(=O)Nc2ncc(Cl)cc2Cl)c1	-8	14	-12	88*	2	-9
CN(C)S(=O)(=O)c1cccc(N=C2NN=C(c3ccccc3)CS2)c1	·	·	·	·	11	·
SMILES	LMP1 NFkB inh	TRPM1 prom inh	MITF act	TWEAK-Fn14 inh	LGR2 inh	TROY signal inh
O=C(O)CCC(=O)Nc1ccc(N=Nc2ccccc2)cc1	-13	-2	6	-18	·	-18
Cn1nnnc1SCc1ccc(C(=O)Nc2nccs2)cc1	-11	-47	45	-6	·	-37
COc1ccc2c3c([nH]c2c1)[C@@H](CO)N(C(=O)Nc1ccc(F)cc1)CC31CN(C(=O)c2ccccc2F)C1	·	·	·	·	-5	·
C[C@H](CO)N1C[C@H](C)[C@@H](CN(C)CC2CC2)OCCCC[C@H](C)Oc2ccc(NS(=O)(=O)c3ccc(Cl)cc3)cc2C1=O	·	·	·	·	21	·
O=C(CCl)Nc1ccccc1Sc1ccc(Cl)cc1	11	64*	·	88*	·	-15
CCC(=O)N1CC(=O)N2[C@H](CO)[C@H](c3ccc(-c4ccccc4F)cc3)[C@H]2C1	·	·	·	·	10	·
Cc1ccc(Cl)c(OCC(=O)Nc2ccc3c(c2)OCCO3)c1	-10	-128	131*	-3	·	-27
COc1ccc2nc(NC(=S)NC(=O)c3ccco3)sc2c1	-3	-69	73	49	-28	51*
O=C(NCc1ccc(F)cc1)C(c1ccccc1)c1ccccc1	2	3	-3	54*	7	1
Cc1c(NC(=O)COC(=O)c2c3c(nc4ccccc24)CCCC3)c(=O)n(-c2ccccc2)n1C	9	5	-1	-11	-3	17
O=C(C[C@@H]1C[C@H]2c3cc(NC(=O)NC4CCCCC4)ccc3O[C@H]2[C@@H](CO)O1)NCc1ccncc1	·	·	·	·	10	·
CCn1nnc2cc(C(=O)O)ccc21	1	-2	1	-11	5	1
C[C@@H]1CCCCO[C@H](CN(C)C)[C@H](C)CN([C@H](C)CO)C(=O)c2cc(NC(=O)NC3CCCCC3)ccc2O1	·	·	·	·	-3	·
CS(=O)(=O)c1ccc2nc(NC(=O)c3cccs3)sc2c1	21	15	-19	69*	25	34
CCS(=O)(=O)N1CCCCN2[C@@H](CO)[C@H](c3ccc(C#Cc4ccccc4OC)cc3)[C@@H]2C1	·	·	·	·	-17	·
COCCNC(=O)C(=O)c1c(-c2ccccc2)[nH]c2ccccc12	-14	13	-10	11	-8	-12
Cc1cc(-c2nc(-c3ccncc3)no2)ccc1[N+](=O)[O-]	-18	-66	74	8	-37	-40
Cc1cccc(-c2nc(CN3CCCC(C(=O)NC4CCCC4)C3)c(C)o2)c1 (stereo not given)	9	0	·	-5	·	-14
COc1ccc(CC(=O)Nc2ccc(S(=O)(=O)N(C)C3CCN(C)CC3)cc2)cc1	0	2	-3	-18	1	-15
Cc1cc(N2CCOCC2)n2ncc(-c3ccc(Cl)cc3)c2n1	-21	-30	·	82*	·	79*
Cc1ccc(NC(=O)c2csc(-c3ccccc3)c2C)cc1	45*	16	-18	81*	·	74*
